NALP1 yeast inh: NALP1 inhibition; 280,000 compounds, 0.61% hits; S. cerevisiae NALP1/ASC/caspase-1 growth, X-gal OD620, 72 h; inhibition, % at 10 µM; in the data active means inhibition mostly above about 24%, no sharp cut-off; inactive means mostly below about 32%
tim23-1 inh: tim23-1 yeast growth inhibition | S. cerevisiae tim23-1 growth, BacTiter-Glo luminescence, 24 h | inhibition, % at 20 µM | 330,000 compounds, 1.3% hits;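 active means growth inhibition of the mutant yeast at or above 50%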;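 further: temperature-sensitive mutant grown at 25 °C; plate controls were DMSO-treated mutant yeast for no effect and medium wells lacking yeast for full effect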
TIM10 inh: inhibits growth of TIM10 yeast strain; 330,000 compounds, 1.4% hits; S. cerevisiae TIM10 strain growth, BacTiter-Glo luminescence, 24 h; inhibition, % at 10 µM; AID 463195;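 active means inhibition of 40% or more at the single tested concentration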;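 further: wild-type TIM10 isogenic control strain grown at permissive 25 °C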
tim10-1 inh: inhibits growth of tim10-1 mutant yeast; S. cerevisiae tim10-1 ts strain growth, BacTiter-Glo, 24 h; inhibition, % at 20 µM; 330,000 compounds, 2.2% hits; AID 463190;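 active means inhibition of at least 40%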;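 further: mutant grown at 25 °C; 0% = DMSO wells with yeast and 100% = wells holding no yeast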
NLRP3 yeast inh: blocks the NALP3 inflammasome reconstituted in yeast | Yeast reconstituted NLRP3/ASC/caspase-1, beta-gal luminescence, 24 h | inhibition, % at 10 µM | 330,000 compounds, 0.39% hits;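 active means inhibition of 50% or more; inactive means inhibition below 50%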;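 further: plate controls were induced DMSO wells for no effect and uninduced yeast grown without galactose for full effect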
TIM10 conf: TIM10 yeast growth inhibition, confirmed. S. cerevisiae tim10 strain growth, BacTiter-Glo luminescence, 24 h. 4,600 compounds, 63% hits. shares compounds with TIM10 inh. inhibition, % at 10 µM;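 active means inhibition of yeast growth at or above a set limit in either of two replicates at 10 µM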;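 further: this counterscreen used the strain with wild-type TIM10; 0% = yeast with DMSO and 100% = medium wells lacking yeast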
* hit, by the source's call; nt = no result shown; ! = a repeat was not active. Rows were chosen to be rich in hits. Some 4% of all compounds tested hit in one or more screens of this group.

SMILES	NALP1 yeast inh	tim23-1 inh	TIM10 inh	tim10-1 inh	NLRP3 yeast inh	TIM10 conf
COc1ccc(-c2nc3n(c(=O)c2C#N)CCCS3)cc1	-3.4	-12.4	8.2	7.0	2.4	nt
Cc1cccc(NC(=O)CSCC(=O)N(C)Cc2c(F)cccc2Cl)c1	nt	22.7	4.4	21.4	13.5	nt
N#Cc1cc(C#N)c(N2CCN(c3cccc(Cl)n3)CC2)nc1N	-3.3	37.9	41.0*	11.5	8.9	17.8
CN(C)c1ccc(/C=C/C(=O)c2ccc3c(c2)OCCO3)cc1[N+](=O)[O-]	35.4	40.6	43.2*	36.3	23.4	25.4
CCCOc1ncnc2c1[nH]c1ccc(OC)cc12	8.6	5.6	9.1	4.1	31.9	nt
COC(=O)CCC(=O)NNC(=O)C1CC1(c1ccccc1)c1ccccc1 (stereo not drawn)	0.1	-12.0	-2.9	11.5	6.6	nt
COc1ccc(/C=C/C(=O)Nc2ccc(NC(C)=O)cc2)cc1S(=O)(=O)N1CCOCC1	nt	3.5	96.3*	10.1	9.0	-18.1
COCCn1c(C)cc(C(=O)COc2ncnc3ccc(Br)cc23)c1C	-4.0	18.8	42.7*	10.7	21.2	21.7
Cc1noc(C)c1COc1ccc(C(=O)OCC(=O)N2CC3(C)CC2CC(C)(C)C3)cc1 (stereo not drawn)	-1.8	34.8	43.6*	36.6	1.4	31.1*
COc1cc(OC)c(N2CC(C(=O)Nc3cccc(C(=O)NC4CC4)c3)CC2=O)cc1Cl (stereo not drawn)	nt	-3.8	82.1*	-1.2	-10.3	-3.6
Cc1ccc(CN=C2Nc3ccccc3CS2)cc1	1.4	12.1	19.3	20.4	14.8	nt
O=C1COc2ccc(-c3csc(=Nc4ccc(OC(F)F)cc4)n3CC3CCCO3)cc2N1 (stereo not drawn)	-15.9	5.5	40.3*	28.7	13.9	38.4*
CCCCC[C@@H]1C=C(C(=O)O)[C@H](c2ccc(OC)c(OC)c2)N1S(=O)(=O)c1ccc(C)cc1	nt	-8.9	96.6*	5.9	7.3	11.2
COc1ccc(N=Nc2nc(-c3ccccc3)c(-c3ccccc3)[nH]2)cc1	21.9	33.6	41.4*	32.2	47.5	8.4
CCOC(=O)N1CCC(N2Cc3cccc(C(=O)Nc4ccc(F)cc4)c3C2=O)CC1	17.0	29.7	41.7*	36.7	20.4	30.1
c1csc(-c2cc(N3CCCCC3)c3ccccc3n2)c1	18.9	32.9	21.2	15.0	22.1	nt
O=C(/C(=C(\[O-])c1ccccc1)[n+]1ccc2ccccc2c1)c1ccc([N+](=O)[O-])cc1	16.2	-6.2	10.9	12.3	1.8	nt
O=C(/C=C/c1ccccc1)Nc1ccc(S(=O)(=O)N2CCOCC2)cc1	0.1	32.9	46.0*	39.7	20.6	44.3*
CN(c1ccccc1)C(c1ccc(F)cc1)c1nnnn1C1CCCC1 (stereo not drawn)	43.5	37.2	45.4*	31.8	-3.3	31.4*
Cc1cc(C)c2c(N)c(C(=O)N3CCc4ccccc4C3)sc2n1	19.5	15.5	27.2	20.5	12.4	nt
Fc1cccc(Nc2nc(-c3ccncc3)nc3ccccc23)c1	9.4	25.5	16.4	17.1	13.6	nt
Cc1ccc(CNC(=O)CCS(=O)(=O)c2ccc3c(c2)CC(C)N3C(=O)C2CC2)cc1 (stereo not drawn)	0.0	5.0	-21.8	12.0	-1.7	nt
Cc1ccc2nc(-c3ccc4c(c3)NC(=O)CO4)cn2c1	13.1	35.3	45.5*	20.0	0.0	44.7*
CCCC1=Nc2cc(C(=O)N3CCC(C(N)=O)CC3)ccc2Sc2ccccc21	11.2	4.3	6.9	-8.0	2.6	nt
CC(C)Nc1cc(C(C)(C)C)nc2c(-c3ccccc3)cnn12	8.5	9.3	-8.2	-10.2	11.4	nt
SMILES	NALP1 yeast inh	tim23-1 inh	TIM10 inh	tim10-1 inh	NLRP3 yeast inh	TIM10 conf
Cc1ccc(OCCCOc2cccc3cccnc23)cc1C	16.5	48.8	34.8	39.8	22.5	nt
CCOc1ccc(-c2nc3n(c(=O)c2C#N)CCCS3)cc1	4.2	11.1	97.3*	25.8	29.5	16.1
O=C(/C=C/c1cccc(F)c1)Nc1ccc(S(=O)(=O)N2CCOCC2)cc1	nt	24.5	67.8*	10.8	15.6	45.0*
CCn1c(CNc2ccc(Cl)cc2)nnc1SCC(=O)OC1CCCCC1	14.9	20.3	45.2*	31.6	0.5	-7.9
Cc1nc2cc(NC(=O)c3ccc(S(=O)(=O)N(C)c4ccccc4)cc3)ccc2o1	8.2	6.4	14.8	-1.5	15.0	nt
CCC(=O)Nc1ccc2c(c1)C(=O)c1ccccc1C2=O	-12.0	36.1	42.0*	34.6	30.8	28.3
COc1cccc(/C=N/NC(=O)CN2CC(c3ccccc3)CC2=O)c1OC (stereo not drawn)	7.5	21.6	-3.7	13.0	20.8	nt
COc1cc(C(=O)NCCNC(=O)C2CCCNC2=O)cc(OC)c1OC (stereo not drawn)	-2.0	10.8	40.3*	9.5	14.7	-11.9
O=C(NCCc1ccc(Cl)cc1)c1cc(-c2ccccn2)nc2ccccc12	5.4	43.8	30.1	35.5	6.8	nt
Cc1c(CCOC(=O)c2cc([N+](=O)[O-])cc([N+](=O)[O-])c2)sc[n+]1CC(=O)c1ccc(Br)cc1	7.1	0.2	1.5	27.4	9.2	nt
COc1ccc(CN(Cc2nc3ccccc3c(=O)[nH]2)C(=O)NC2CCCCC2)cc1	4.4	11.4	28.6	28.2	4.5	nt
COc1ccc(-c2cc3ccccc3n2CC(O)Cn2nc(C)cc2C)cc1 (stereo not drawn)	19.7	35.0	41.2*	32.2	8.2	35.4*
CN1CCN(c2ccc(NC(=O)c3cccs3)cc2)CC1	3.6	-4.6	2.8	-10.7	17.8	nt
Cc1ccc(Sc2cnn(-c3ccccc3)c(=O)c2Cl)cc1	-5.3	44.5	51.7*	39.5	14.6	45.9*
COc1ccc(OC)c(S(=O)(=O)NC2CC(=O)N(c3cccc(F)c3)C2)c1 (stereo not drawn)	nt	-4.4	-8.9	1.5	5.2	nt
O=C(CCN1C(=O)/C(=C\c2ccccc2F)SC1=S)N1CCCCC1	-4.7	44.3	42.2*	29.5	24.7	17.9
CC(C)(C)NC(=O)COC(=O)c1ccc(Cl)cc1O	-8.5	9.0	4.6	10.1	6.2	nt
O=C(Nc1ccccc1)Nc1ccc(C(=O)N2CCCC2)cc1	12.9	41.9	21.8	31.9	-2.1	nt
CCNC(=S)N/N=C/c1cc(C)n(-c2ccc(Cl)cc2)c1C	-17.1	29.1	50.0*	33.2	5.1	16.1
O=C1NC(=S)N(c2cccc(Cl)c2)C12CCCCC2	3.4	26.9	44.3*	36.6	3.3	8.0
NC(=O)c1ccsc1NC(=O)c1cccs1	nt	36.5	19.9	-2.4	14.3	nt
Clc1ccc(CN=C2Nc3ccccc3CS2)cc1	11.1	36.2	40.9*	35.6	21.8	32.5*
N#Cc1ccc(N[C@@H]2CCN3C(=O)c4ccccc4[C@@H]3C[C@H]2O)cc1	nt	29.0	-9.5	14.2	nt	nt
COc1ccc2cc3[n+](cc2c1OC)CCc1cc2c(cc1-3)OCO2	12.2	12.0	51.0*!	39.1	24.0	30.2
O=C(CN1CCCc2ccccc21)N/N=C/c1c(O)ccc2ccccc12	27.7	43.0	14.5	-5.5	4.4	nt
